The text below walks through data of PubChem BioAssay (EPA / NIEHS).

The nature of assay [1]: APR_HepG2_P-H2AX_72hr: Apredica 72-hour HepG2 Assay for H2AX Phosphorylation (AID 2282916).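 Also: phospho-histone H2A.x immunostain intensity per cell marking DNA damage.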 The conditions noted are these: imaging, actives raise or lower the signal. The gist of the method: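 Following 72 hr treatment with 0.39–200 uM compound, HepG2 cells were formaldehyde-fixed, permeabilized and stained for phospho-H2A.x; signal was measured by high-content imaging and fitted bidirectionally against DMSO controls.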

Assay [2] is described as follows: APR_HepG2_MitoMembPot_72hr: Apredica 72-hour HepG2 Assay for Mitochondrial Membrane Potential (AID 2282917). The conditions noted are these: imaging, actives raise or lower the signal. The gist of the method: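 HepG2 cells dosed 72 hr with compound at 0.39–200 uM in duplicate, 0.5% v/v DMSO final. Mitochondria stained with 250 nM MitoTracker Red CMXRos for 30 min before formaldehyde fixation, imaged by high-content fluorescence; bidirectional fit versus DMSO.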

A short description of assay [3]: APR_HepG2_MitoticArrest_72hr: Apredica 72-hour HepG2 Assay for Mitotic Arrest (AID 2282918). The conditions noted are these: high-content imaging, actives raise or lower the signal. The method in brief: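 HepG2, 72 hr exposure, 0.39–200 uM in duplicate, 0.5% v/v DMSO final. Formaldehyde-fixed, Triton-permeabilized, anti-phospho-histone H3/FITC plus Hoechst. ArrayScan imaging at 20x; curves fit bidirectionally against DMSO baseline.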

Assay [4] in a line: APR_HepG2_MicrotubuleCSK_72hr: Apredica 72-hour HepG2 Assay for Microtubule CSK Stabilty (AID 2282919). The conditions noted are these: HepG2 microtubule cytoskeleton, high-content imaging, actives raise or lower the signal. The method in brief: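 HepG2 cells were exposed 72 hr to compound at 0.39–200 uM in duplicate (0.5% DMSO final), then fixed and permeabilized. Alpha-tubulin immunofluorescence was imaged by high-content microscopy, with bidirectional fitting against DMSO and taxol as positive control.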

A short description of assay [5]: APR_HepG2_P-H2AX_24hr: Apredica 24-hour HepG2 Assay for H2AX Phosphorylation (AID 2282920). The conditions noted are these: high-content imaging, actives raise or lower the signal. The gist of the method: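 HCS fluorescence imaging of phospho-H2A.x immunostain (with Hoechst 33342 nuclear counterstain) in HepG2 after 24 hr compound exposure; 10 concentrations, 0.39–200 uM, duplicate wells, 0.5% v/v DMSO. Gain or loss of signal fitted relative to DMSO baseline.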

Assay [6] is described as follows: APR_HepG2_StressKinase_72hr: Apredica 72-hour HepG2 Assay for Stress Kinase (AID 2282921). The conditions noted are these: HepG2 stress kinase (phospho-c-Jun) imaging, actives raise or lower the signal. The gist of the method: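 Fluorescence intensity of Cy3-tagged anti-phospho-c-Jun antibody, quantified per cell from Hoechst-defined nuclei across six images per well, served as the read-out following 72 h exposure (0.39–200 uM, 0.5% v/v DMSO).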

A short description of assay [7]: APR_HepG2_StressKinase_24hr: Apredica 24-hour HepG2 Assay for Stress Kinase (AID 2282922). The conditions noted are these: HepG2 stress kinase (phospho-c-Jun) imaging, actives raise or lower the signal. The method in brief: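 HepG2 cells exposed 24 h to 0.39–200 uM compound in duplicate (0.5% v/v DMSO final). Cells fixed in 3.7% formaldehyde, permeabilized and immunostained for phospho-c-Jun; read by high-content fluorescence imaging, fitted bidirectionally against DMSO.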

Assay [8] can be described thus: APR_HepG2_p53Act_72hr: Apredica 72-hour HepG2 Assay for p53 Activation (AID 2282923).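 Also: average cellular p53 protein immunofluorescence intensity in HepG2 cells.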 The conditions noted are these: high-content imaging, actives raise or lower the signal. The gist of the method:
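HepG2 monolayers receive test compounds in duplicate at ten concentrations (0.39 through 200 uM) for 72 hr. They are then formaldehyde-fixed, antibody-labelled for p53, Hoechst-stained and imaged, with activity fitted bidirectionally versus DMSO.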

A short description of assay [9]: APR_HepG2_MitoMass_72hr: Apredica 72-hour HepG2 Assay for Mitochondrial Mass (AID 2282924).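 Also: MitoTracker Red CMXRos stain intensity per cell imaged as mitochondrial mass.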 Conditions: high-content imaging, actives raise or lower the signal. The gist of the method:
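HepG2 cells dosed 72 hr at 0.39–200 uM (0.5% DMSO), in duplicate. MitoTracker Red CMXRos 250 nM loaded 30 min before formaldehyde fixation; high-content fluorescence imaging, bidirectional fit versus DMSO.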

A short description of assay [10]: APR_HepG2_NuclearSize_72hr: Apredica 72-hour HepG2 Assay for Nuclear Size (AID 2282925). The conditions noted are these: high-content imaging, actives raise or lower the signal. The gist of the method: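 HepG2 cells dosed 72 h at 0.39–200 uM (10 concentrations, duplicate) in 0.5% v/v DMSO final. Fixed, Hoechst 33342-stained nuclei imaged; nuclear diameter measured by automated image analysis. Bidirectional fit versus DMSO.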

Molecules are shown by their SMILES. Active and inactive are the calls of the source. The calls were made as follows: active = hit-call score of the fitted dose curve at least 0.9, where 1 is the maximum; inactive = score below 0.9.

Consider `ClC1=C(Cl)[C@]2(Cl)[C@@H]3[C@@H](Cl)[C@H]4O[C@H]4[C@@H]3C1(Cl)C2(Cl)Cl`, for which the AC50 in [1] is 48.2 µM (active); in assay [3], 51.6 µM (active); in assay [5], 62.3 µM (active); in [8], 54.5 µM (active). Also, the molecule was called inactive in [2], in [4], in assay [6], in [7], in assay [9] and in assay [10].
Consider `O=C(N[C@H]1CN2CCC1CC2)c1cc2ccoc2cn1`, for which the result in [1], in [2], in assay [3], in assay [4], in [5] and in assay [6] was inactive. The call in [8], in assay [9] and in assay [10] was inactive.
Consider `CCCN(CCC)N=O`, for which the molecule was classed as inactive in assay [1], in assay [2], in assay [3], in assay [4], in assay [5] and in [6]. Moreover, the molecule was classed as inactive in assay [8], in assay [9] and in [10].
Regarding `c1cc2ccc3cccc4ccc(c1)c2c34`, the AC50 in assay [1] is 104 µM (active); in assay [10], 113 µM (active). Besides, the call in assay [2], in assay [3], in assay [4], in assay [5], in assay [6] and in assay [8] was inactive. Moreover, the molecule was called inactive in [9].
Take `Cc1cc(-c2ccc(N)c(C)c2)ccc1N`: the call in assay [1], in [2], in assay [3], in assay [4], in [5] and in [6] was inactive. In addition, the result in assay [8], in [9] and in assay [10] was inactive.
With `COc1ccc(O)c(C(C)(C)C)c1`, the molecule was classed as inactive in assay [1], in assay [2], in [3], in assay [4], in [5] and in [6]. Besides, the call in assay [8], in assay [9] and in [10] was inactive.
As to `O=C(NC(=O)c1c(F)cccc1F)Nc1cc(Cl)c(OC(F)(F)C(F)F)c(Cl)c1`, the result in assay [1], in assay [2], in assay [4], in [5], in [6] and in assay [9] was inactive. The outcome in [10] was inactive. For the same molecule, the AC50 was 16.9 µM (active) in [3] and 6.27 µM (active) in assay [8].
Consider `Nc1ccc(-c2ccc(N)cc2)cc1`, for which the half-maximal activity concentration (AC50) in assay [1] is 104 µM (active); in assay [5] it was 91.2 µM (active); in assay [8], 106 µM (active). The molecule was called inactive in assay [2], in [3], in [4], in [6], in assay [9] and in assay [10].
On to `Nn1cnnc1`, for which the outcome in [1], in assay [2], in [3], in assay [4], in [5] and in assay [6] was inactive. Moreover, the outcome in assay [8], in assay [9] and in [10] was inactive.
Consider `O=C(O)C(F)(F)C(F)(F)C(F)(F)C(F)(F)C(F)(F)F`, for which the call in [1], in assay [2], in assay [3], in [4], in [5] and in assay [6] was inactive. Also, the molecule was called inactive in assay [8], in assay [9] and in [10].
On to `ClC(Cl)=C(c1ccc(Cl)cc1)c1ccc(Cl)cc1`, for which the call in assay [1], in [2], in assay [4], in [6], in [8] and in assay [10] was inactive. Further, the AC50 was 22.5 µM (active) in [3], 53.7 µM (active) in [5] and 60.2 µM (active) in [9].
For `CN(C)c1nc(=O)n(C2CCCCC2)c(=O)n1C`, the outcome in assay [1], in assay [2], in assay [3], in assay [4], in assay [5] and in assay [6] was inactive. Moreover, the result in assay [9] and in assay [10] was inactive.
`c1ccc(-c2ccccc2)cc1`: the molecule was classed as inactive in [1], in [2], in assay [3], in assay [4], in assay [5] and in assay [6]. For the same molecule, the result in assay [8], in [9] and in assay [10] was inactive.
As for `CCC(C)(c1ccc(O)cc1)c1ccc(O)cc1`, the molecule was classed as inactive in [1], in [7], in [8] and in assay [10]. Further, the values for the AC50 in assay [5] and in [6] were 104 µM (active) and 34.3 µM (active), respectively.
With `N#Cc1ccc(N(CC(N)=O)CC(F)(F)F)cc1C(F)(F)F`, the molecule was called inactive in [1], in assay [2], in assay [3], in [4], in assay [5] and in assay [6]. Besides, the molecule was called inactive in assay [8], in assay [9] and in [10].
Regarding `CO/C=C(/C(=O)OC)c1ccccc1COc1cccc(C(F)(F)F)n1`, the AC50 in assay [1] is 20.5 µM (active); in assay [3], 29.1 µM (active); in assay [8] it was 26.9 µM (active); in assay [9], 0.638 µM (active). In addition, the result in [2], in [4], in assay [5], in assay [6] and in assay [10] was inactive.
On to `Oc1ccc(Cl)cc1Cl`, for which the molecule was called inactive in assay [1], in assay [2], in assay [3], in assay [4], in assay [5] and in assay [6]. Also, the molecule was called inactive in assay [8], in assay [9] and in assay [10].

The term AC50 denotes the concentration at which the activity in the assay is half-maximal.
